The campaign covered roughly 360,000 compounds. About 17,000 (4.7%) were called active. Another 5% or so got no clear call; they are omitted. What follows is part of a selection rich in actives, with near analogues and random picks from the rest. Values without a mark were called inactive. Cut-off read from the data, not from the text of the source: active = activity change below about -50%; inconclusive = mostly about -30% to -49%; inactive = weaker than that.
% is set by controls: 0 for no effect and ±100 for the full control effect.

This assay in a line: qHTS for Inhibitors of Inflammasome Signaling: IL-1-beta AlphaLISA Primary Screen. The following applies: THP-1 LPS/ATP IL-1B secretion, 16 h; at 57.5 µM, stronger effect = lower value. The procedure, abridged: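 THP-1 cells pretreated 1 hr with compounds (up to 57.5 uM final), then stimulated with LPS (250 ng/mL final) plus ATP (1.25 mM final); secreted IL-1B measured by AlphaLISA after 16 hr, decreased signal indicating inhibition.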
For orientation: qHTS replaces the single test concentration by a dilution series.
For the compound `O=C(NCc1ccc(F)cc1)c1cc(C2CCCCN2C(=O)c2ccccn2)on1` (configuration not stated), the activity change is 42.4%.
To `CCCCc1nc2ccc(F)cc2cc1C` belongs 8.78%; to `Cc1cccc(N2CCN(C(=O)COCc3cc(-c4ccc5c(c4)OCO5)on3)CC2)c1C`, -0.251%.
As for `COc1ccc(OC)c(-c2csc(NC(=O)COC(=O)C3CC3)n2)c1`, the figure is -8.53%; as for `O=C1CSC(=S)N1c1ccc(Cl)c(Cl)c1`, 7.49%.
For the compound `CSC1=N/C(=C\C=C\c2cccs2)C(=O)S1`, the activity change was -92.1% (active).
For the compound `Cc1ccc([C@H]2C[C@H](O)[C@@H](n3cc(COC(=O)c4ccccc4)nn3)CN2C(=O)C2CCCCC2)cc1`, the activity change was -14.7%.
`CCc1nc(C)ccc1OCC(=O)N(CC)CC`: the activity change is 6.9%.
Take `Cc1ccc(Sc2ccc(NC(=O)c3ccc(F)cc3)cc2C#N)cc1`: the activity change was 10.9%.
Turning to `Cc1cc(C)cc(OCC(=O)O/N=C(\N)Cc2ccc([N+](=O)[O-])cc2)c1`, the activity change was -24.7%.
Take `Nc1ncnc2c1ncn2[C@@H]1O[C@H](CNC(=O)[C@H](N)Cc2cccnc2)[C@@H](O)[C@H]1O`: the activity change was -4.6%.
As for `COc1ccc(C(=O)c2oc3ccc(Br)cc3c2NC(C)=O)cc1`, the activity change was -26.9%.
On to `CCC(=O)OCc1c(C(F)(F)F)nn(C)c1Oc1cccc(C(F)(F)F)c1`, for which the activity change was 2.89%.
As for `C[C@@H]1CN([C@@H](C)CO)C(=O)CCCn2cc(nn2)CO[C@H]1CN(C)S(=O)(=O)c1ccc(-n2cccn2)cc1`, the figure is -5.6%; as for `Cc1csc(SCC(=O)Nc2ccc(C)c(S(=O)(=O)N(C)C)c2)n1`, 42.7%.
In the case of `Cn1c(CCN2CCN(c3ccccn3)CC2)nc2cc(NS(=O)(=O)c3ccc(F)cc3)ccc21`, the activity change was -12.9%.
`COC(=O)c1ccc(N2CCOCC2)c(NC(=O)c2ccc3c(c2)OCCO3)c1`: the activity change was 18.4%.
For the compound `Cc1ccc(Cc2nnc(SCC(=O)Nc3ccccc3C)[nH]c2=O)cc1`, the activity change is 19.7%.
Turning to `CCN1CCN(c2ccc([N+](=O)[O-])cc2C(=O)c2ccc(Cl)cc2)CC1`, the activity change was -7.81%.
Regarding `CCc1nc2ccc(C(=O)NC3CCN(Cc4ccccc4)CC3)cn2c1N(C)CCN1CCOCC1`, the activity change is -15.7%.
To `CCC1OC(C2CC2)CC2=C1C(=O)OC(C)(C)O2` (configuration not stated) belongs 29.6%; to `CN(C)CCCN(C(=O)c1ccc(S(=O)(=O)N2CCCCCC2)cc1)c1nc2ccc(Br)cc2s1`, -101% (active); to `CC1(C)C=Cc2c(ccc3c2OC[C@@H](c2ccc(O)cc2O)C3)O1`, -13.2%.
As for `CCNC(=O)C1(C)CCN(C(=O)c2ccccc2)C1` (configuration not stated), the activity change is 26.9%.
With `Cc1nc(-c2ccc(F)cc2)c(CC(=O)N2CCN(S(=O)(=O)c3ccc(F)cc3)CC2)s1`, the activity change is -7.47%.
With `Cc1cccc(-c2noc(-c3ccc(F)cc3)n2)c1`, the activity change is 19.9%.
For the compound `O=C(Nc1nc(-c2ccco2)c(-c2ccco2)s1)c1ccco1`, the activity change was -77.4% (active).
Turning to `COc1ccccc1OCC(=O)OCc1cc(-c2ccco2)on1`, the activity change is 1.02%.
With `O=C(CSc1nc2nccnc2c(=O)n1Cc1cccs1)Nc1ccccc1F`, the activity change is 2.93%.
As for `COc1ccc(CN2C[C@H]3CON(C)[C@H]3C[C@H]2c2ccc(-c3cccc(F)c3)cc2)cc1`, the figure is 11.4%; as for `COc1cccc(CNC(=O)COC(=O)CN2C(=O)NC3(CCCCC3C)C2=O)c1` (configuration not stated), 8.38%.
For the compound `CC(C)=CCCC1(C)C=Cc2c(ccc3c2[nH]c2cc(O)c(C)cc23)O1` (configuration not stated), the activity change was -71.6% (active).
For the compound `CC1CCN(C(=O)CSc2nnc(-c3ccco3)n2N)CC1`, the activity change was 3.36%.
With `Clc1ccc(-c2cc(-c3ccccn3)on2)c(Cl)c1`, the activity change was 0%.
As for `CC(C)[C@H](NC(=O)c1ccccc1F)C(=O)Nc1cccc(S(=O)(=O)N2CCOCC2)c1`, the figure is 13.4%; as for `COc1cc(CNC2CCCC2)c(Br)cc1OCc1ccccc1`, -92.7% (active); as for `CC(Oc1cccc(NC(=O)c2cccs2)c1)C(=O)c1ccccc1` (configuration not stated), -60.1% (active).
As for `COc1ccc(C(=O)NC2CCN(C(=O)Nc3ccc(F)cc3)CC2)cc1`, the activity change is 17.5%.
On to `O=C(NNC(=O)c1ccc(-c2ccccc2)cc1)Nc1ccccc1`, for which the activity change was -8.29%.
Turning to `CC1(C)COC(c2cccn2Cc2ccccc2Cl)=N1`, the activity change is 1.85%.
`COc1ccc(S(=O)(=O)N2CCC(C(=O)NCCC(=O)NCCc3cccc(F)c3)CC2)cc1`: the activity change is -8.46%.
For `Cn1nc(C(=O)OCC(=O)N(Cc2ccccc2)C(C)(C)C)c2ccccc2c1=O`, the activity change is 10.9%.
To `C[C@H](CO)N1C[C@H](C)[C@@H](CN(C)C(=O)c2cnccn2)Oc2ncc(Br)cc2C1=O` belongs 33.8%; to `CCN(C(=O)c1ccc(Br)cc1)c1ccccc1`, -9.85%; to `CN1CCN(c2ccc(NC(=O)c3ccc4c(c3)OCCO4)cc2Cl)CC1`, -72.6% (active).
Take `COc1ccc(-c2[nH][nH]c(=O)c2NC(=O)c2ccc([N+](=O)[O-])cc2)cc1`: the activity change is 16%.
In the case of `CCCNC(=O)C1(C)CCCN(C(=O)c2oc3ccccc3c2C)C1` (configuration not stated), the activity change was 35.7%.
To `COc1ccc(CCNC(=O)CN2C(=O)COc3ccc(S(=O)(=O)N4CCCC4)cc32)cc1OC` belongs -11.4%.
Regarding `CCOc1ccc(CCN2C(=S)N([C@@H](CC(C)C)CN3CCC[C@@H]3CN3C(=S)NC[C@@H]3Cc3ccc(O)cc3)C[C@@H]2Cc2ccc(O)cc2)cc1`, the activity change is -64.1% (active).
Turning to `CCN1CCN(C(=O)CCN2C(=O)c3ccccc3C2=O)CC1`, the activity change is 15.8%.
Turning to `CCCc1nc2sc3c(c2c(=O)n1NC(=O)CCCl)CCCC3`, the activity change was -96.6% (active).
For `O=C(CSc1nc(Nc2ccccc2)nc(N2CCOCC2)n1)Nc1cc(Cl)ccc1O`, the activity change is -58.1% (active).
Take `N#C/C(=C/c1ccc(N2CCCCC2)o1)C(=O)NCCc1c[nH]c2ccccc12`: the activity change was -56.8% (active).
To `CC(=O)NC(c1cccc(F)c1)c1nc(-c2cccc(F)c2)cs1` (configuration not stated) belongs -16.3%; to `c1ccc2cc3c(NCCN4CCOCC4)ccnc3cc2c1`, -83.2% (active).
As to `COCCCN(C(=O)Cn1ncc2c(=O)oc3ccc(C)cc3c21)C(C)c1ccncc1` (configuration not stated), the activity change is 7.95%.
To `COCCNc1ccc(-c2n[nH]c(=O)c3ccccc23)cc1[N+](=O)[O-]` belongs 20.3%.
In the case of `CCCCn1nnnc1NCc1cc(OC)c(OC)c(OC)c1`, the activity change was 25.2%.
Turning to `N#CCSc1nc2ccc(N3CCOCC3)cc2c(=O)n1CCc1ccccc1`, the activity change is -50.9% (active).
To `NC1=NOC(=O)C1C1CCCCC1` (configuration not stated) belongs -14.1%.
On to `CCc1ccc2c(c1)NC(=O)C2(C)Cc1ccc(OC(F)(F)F)cc1` (configuration not stated), for which the activity change is -20.9%.
Take `N#CC1=C(N)OC2=C(C(=O)CCC2)C1C1CC=CCC1` (configuration not stated): the activity change is 0.456%.

Source of the values: PubChem BioAssay AID743279 (National Center for Advancing Translational Sciences (NCATS), 2014).
